Assay results reported in PubChem BioAssay (NCATS).
Records with an inconclusive call do not appear. A number with no mark means an inactive call. The source made the active and inactive calls. The call rests on the fitted dose curve; in most records, active means well fitted cell-killing curve with a large enough effect; inconclusive means small, poorly fitted or top-dose-only effect; inactive means flat fitted curve, though single readings scatter.

Experiment: qHTS of pediatric cancer cell lines to identify multiple opportunities for drug repurposing: Primary screen for TC32 cells (AID 1347089); further: nearly all actives have a fitted effect of over 60% in size
Settings: TC32 Ewing sarcoma viability, CellTiter-Glo luminescence, 48 h; series mostly up to 45.8 µM; activity change, negative = cytotoxic: at the top concentration
Method in brief: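 In the primary qHTS, MIPE compounds were tested at 11 concentrations (0.78 nM to 46 µM) and NPC compounds at 8 (0.59 nM to 46 µM) on TC32 cells for 48 h. CellTiter-Glo luminescence gave viability.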
On the % scale 0 is the no-effect control and ±100 the full control effect; potency means the concentration at half of the fitted maximal effect.

Point of comparison: `Cc1cnc(Nc2cccc(CN3CCOCC3)c2)nc1Nc1cccc(S(=O)(=O)NC(C)(C)C)c1`, “activity change, negative = cytotoxic” value 8.93%. Against it:
- C[C@@H](N)c1ccc(C(=O)Nc2ccnc3[nH]ccc23)cc1 — lower, 3.88%
- NCC1CCC(C(=O)O)CC1 (stereo unspecified) — lower, 7.28%
- CC(C)c1c(C(=O)Nc2ccccc2)c(-c2ccccc2)c(-c2ccc(F)cc2)n1CC[C@H](O)C[C@@H](O)CC(=O)O — lower, -15%
- O=C(Nc1ccc(OC(F)(F)F)cc1)c1sccc1NCc1ccnc2ccccc12 — lower, -6.14%
- CCOc1ccccc1N=Nc1c(C)[nH]n(-c2nc(-c3ccccc3)cs2)c1=O — lower, 0.779%
- CN1CC(=O)NC1=NC(=O)Nc1cccc(Cl)c1 — lower, 2.17%
- Cc1nc2c([nH]1)CCN(C(=O)c1ccc(NC(=O)c3ccccc3-c3ccccc3)cc1)c1ccccc1-2 — lower, 3.47%
- C=CC[N+]1([C@H]2C[C@H]3[C@@H]4CC[C@H]5C[C@H](O)[C@@H](N6CCOCC6)C[C@]5(C)[C@@H]4CC[C@]3(C)[C@H]2OC(C)=O)CCCC1 — lower, 2.85%
- C[C@@H](O)[C@H]1C(=O)N2C(C(=O)OCOC(=O)C(C)(C)C)=C(SC3CN(C4=NCCS4)C3)[C@H](C)[C@H]12 — lower, 4.69%
- CNc1nc(Nc2ccc(C(=O)N3CCOCC3)cc2OC)ncc1Cl — lower, -3.16%
- COc1cc2c(cc1OC)CC(=O)N(CCCN(C)C[C@H]1Cc3cc(OC)c(OC)cc31)CC2 — higher, 13.5%
- CC(C)c1onc(-c2c(Cl)cccc2Cl)c1COc1ccc(C=Cc2cccc(C(=O)O)c2)c(Cl)c1 — lower, -5.41%
- COc1ccc(CCN(C)CCCOc2ccc(S(=O)(=O)c3[nH]c4ccccc4c3C(C)C)cc2)cc1OC — lower, 3.56%
- COc1cc2c(cc1OC)[C@@H]1Cc3ccc(OC)c(OC)c3CN1CC2 — lower, -1.89%
- O=S(=O)(O)c1ccc2cc(N=Nc3cc(S(=O)(=O)O)c4cccnc4c3O)ccc2c1 — lower, 5.48%
- CC(=O)N1CCN(c2ccc(OCc3nn(C)c(C)c3-c3cccc4c(CCCOc5cc(C)c(Cl)c(C)c5)c(C(=O)O)n(Cc5cccnc5)c34)cc2)CC1 — higher, 12.3%
- C[C@]12CC[C@@H]3c4ccc(O)cc4CC[C@H]3[C@H]1[C@@H](O)[C@@H](O)[C@H]2O — higher, 16.1%
- CCN1CCN(c2ccc(Nc3cc(N(C)C(=O)Nc4c(Cl)c(OC)cc(OC)c4Cl)ncn3)cc2)CC1 — higher, 8.98%
- CC1C(=O)OC2C(O)C34C5CC(C(C)(C)C)C36C(OC(=O)C6O)OC4(C(=O)O5)C12O (stereo unspecified) — lower, 7.85%
- COc1nc(C)cnc1NS(=O)(=O)c1cccnc1-c1ccc(-c2nnco2)cc1 — higher, 9.03%
- CN[C@@H]1[C@@H](O)[C@@H](O[C@@H]2[C@@H](O)[C@H](O[C@H]3O[C@H](CN)[C@@H](O)[C@H](O)[C@@H]3O)[C@@H](N)C[C@@H]2NC(=O)[C@@H](O)CN)OC[C@]1(C)O — higher, 9.79%
- COc1ccc(-c2cc(=O)c3c(O)cc(O[C@@H]4O[C@H](CO[C@@H]5O[C@@H](C)[C@H](O)[C@@H](O)[C@@H]5O)[C@@H](O)[C@H](O)[C@@H]4O)cc3o2)cc1O — lower, 8.55%
- Cc1c(C(=O)Nc2ccc(N3C[C@@H](C)O[C@@H](C)C3)nc2)cccc1-c1ccc(OC(F)(F)F)cc1 — lower, 0.151%
- CC1(C)OC2CC3C4CC(F)C5=CC(=O)C=CC5(C)C4C(O)CC3(C)[C@]2(C(=O)CO)O1 (stereo partly specified) — higher, 12.9%
- Cc1ccccc1C(C(=O)NC1CCCCC1)N(C(=O)CNc1ccc(C#N)cc1)c1cccc(F)c1 (stereo unspecified) — lower, 4.44%
- CN1c2ccccc2C(=O)N2CCc3c([nH]c4ccccc34)C21 (stereo unspecified) — lower, 5.19%
- Cn1cc(-c2ccc3nnc(Sc4ccc5ncccc5c4)n3n2)cn1 — lower, 5.93%
- CCCCCCCCCCCCCCCC(=O)O[C@H]1[C@@H](O)[C@@H](O)[C@@H]([C@H](NC(=O)[C@@H]2C[C@@H](CCC)CN2C)[C@H](C)Cl)O[C@@H]1SC — lower, -3.14%
- COc1cc(Cl)cn2c(-c3cccc(NC4CNC4)n3)cnc12 — lower, -5.17%
- Cc1nc(C(=O)NCC(=O)O)c(O)c2ccc(Oc3ccccc3)cc12 — lower, 6.35%
- C[C@@]1(c2cc(-c3cncnc3)c(F)cc2F)CCSC(N)=N1 — lower, 8.72%

For `Nc1ccc(-c2ccc3ncc4ccc(=O)n(-c5cccc(C(F)(F)F)c5)c4c3c2)cn1`, the Potency was 10.4 nM (active).
With `COc1c(C)c2c(c(O)c1CC=C(C)CCC(=O)O)C(=O)OC2` the Potency was 5230 nM (active).
With `CC1(C)CC(=O)c2c(C(F)(F)F)nn(-c3ccc(C(N)=O)c(NC4CCC(O)CC4)c3)c2C1` (stereo unspecified) the Potency was 208 nM (active).
For `CC(C)(C)c1[nH]cnc1C=c1[nH]c(=O)c(=Cc2ccccc2)[nH]c1=O`, the Potency was 6.8 nM (active).
